Results from PubChem BioAssay AID1159580 (chemical genetic matrix, 2015).
The whole screen tested about 5,500 compounds, of which about 2,000 (36%) were called active. Roughly 18% stayed inconclusive and do not appear here. Cut-off read from the data, not from the text of the source: active = normalized growth mostly below about 0.91 (no sharp cut-off); inconclusive = no clear call, values can overlap the other calls; inactive = mostly above about 0.92. The list shows a part of the results.

Assay: chemical genetic growth profiling, strain panel (AID 1159580);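 note: tested at 20 µM; growth read once vehicle control cultures reached saturation at 30 °C; 1 = growth at the plate median or of vehicle wells; lower values mean less growth of the strain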
Conditions: S. cerevisiae deletion strains, growth OD

Measured: normalized growth

CC1(NCC(O)COc2cccc3[nH]ccc23)CCC(C(C)(C)NC(=O)CBr)CC1 (centres undefined)
inactive: locus YAL040C, strain CLN3, stronger effect = lower value 1.04 | locus YCL061C, strain MRC1 (second series), stronger effect = lower value 0.993 | locus YDR363W, strain ESC2, stronger effect = lower value 1.03 | locus YER002W, strain NOP16, stronger effect = lower value 1.03 | locus YGR078C, strain PAC10, stronger effect = lower value 1 | locus YGR229C, strain SMI1, stronger effect = lower value 0.997 | locus YMR307W, strain GAS1, stronger effect = lower value 0.99 | locus YNL175C, strain NOP13, stronger effect = lower value 1.02 | locus YNL197C, strain WHI3, stronger effect = lower value 1.02 | locus YNL224C, strain SQS1, stronger effect = lower value 1.06 | locus YNL322C, strain KRE1, stronger effect = lower value 0.973 | locus YOR083W, strain WHI5 (second series), stronger effect = lower value 1.02 | locus YPL055C, strain LGE1, stronger effect = lower value 0.968 | locus YPL241C, strain CIN2, stronger effect = lower value 1
